Screening results: PubChem, National Center for Advancing Translational Sciences (NCATS)
The list is not random: actives were taken first. Their share in the collection is about 21%.
D3 antag = qHTS of D3 Dopamine Receptor Antagonist: qHTS; D(3) dopamine receptor (Homo sapiens), P35462; actives 2.5% (n = 360,000); D3R cells, DiscoveRx beta-arrestin luminescence, antagonist mode; hits give low values; max response, negative = inhibition, %; in the data active = max response below about -50%; inconclusive = no clear call, values can overlap the other calls; also: % is scaled to controls: 0 for no effect and ±100 for the full control effect
Target sequence (P35462 whole entry, looked up): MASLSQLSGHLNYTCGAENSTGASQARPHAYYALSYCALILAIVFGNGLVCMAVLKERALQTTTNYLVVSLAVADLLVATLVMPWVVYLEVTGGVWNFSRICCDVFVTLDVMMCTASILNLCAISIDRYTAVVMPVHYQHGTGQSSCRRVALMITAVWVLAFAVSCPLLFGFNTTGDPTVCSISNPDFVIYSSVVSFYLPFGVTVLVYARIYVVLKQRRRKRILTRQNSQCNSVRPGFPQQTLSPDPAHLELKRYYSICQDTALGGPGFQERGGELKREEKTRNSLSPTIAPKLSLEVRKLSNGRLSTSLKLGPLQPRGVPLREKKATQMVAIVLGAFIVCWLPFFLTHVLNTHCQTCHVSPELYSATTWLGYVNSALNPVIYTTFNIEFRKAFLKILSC
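Cells plated overnight at 1500 cells/well, then exposed to library compounds with dopamine controls for 90 minutes at 37 degrees C. DiscoveRx reagent added for 30–60 minutes at room temperature; luminescence read, quantitative HTS format.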
TDP1 cell CPT = qHTS for Inhibitors of human tyrosyl-DNA phosphodiesterase 1 (TDP1): qHTS in cells in presence of CPT | chicken DT40 Tdp1-/-;hTDP1 cells + 20 nM CPT, ATP luminescence, 48 h | actives 12% (n = 420,000) | AID 686979, 2013 | Potency, µM (top dose mostly 46.2 µM), for the others: at the highest dose activity change, negative = growth inhibition, hits mostly inhibitors; also: potency is read from the fitted curve at half-maximal effect; % is scaled to controls: 0 for no effect and ±100 for the full control effect; nearly all actives have a fitted effect of over 55% in size
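Cell growth measured by CellTiter-Glo luminescence after a minimum 48 h, 37 C compound exposure with 20 nM CPT in Tdp1-knockout DT40 cells stably expressing hTDP1, seeded 400/well; qHTS titration format.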
IL-1B inflam inh = qHTS for Inhibitors of Inflammasome Signaling: IL-1-beta AlphaLISA Primary Screen; THP-1 LPS/ATP IL-1B secretion, AlphaLISA, 16 h; hits give low values; AID 743279, 2014; activity change, % at 57.5 µM; actives 4.7% (n = 360,000); in the data active = activity change below about -50%; inconclusive = mostly about -30% to -49%; also: % is scaled to controls: 0 for no effect and ±100 for the full control effect
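Secreted IL-1B measured by AlphaLISA bead assay after 16 h compound exposure of THP-1 cells; compounds (final up to 57.5 uM) added 1 h before LPS (250 ng/mL) and ATP (1.25 mM) stimulation; lower signal means less secretion.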
DRD3 agonist = qHTS of D3 Dopamine Receptor Agonist: qHTS; D(3) dopamine receptor (Homo sapiens), P35462; D3R DiscoveRx beta-arrestin cells, luminescence, 90 min; max activation, %; actives 0.58% (n = 410,000); in the data active = max activation above about 30%; also: 0% is about no effect
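Agonist mode: compounds and dopamine controls were applied to plated cells for 90 min at 37 degrees C after an overnight attachment at 1500 cells/well. Luminescent read-out followed 30 - 60 minutes at room temperature with DiscoveRx detection reagent.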
DT40 TDP1 no CPT = qHTS for Inhibitors of human tyrosyl-DNA phosphodiesterase 1 (TDP1): qHTS in cells in absence of CPT. actives 15% (n = 420,000). Potency, µM (titrated, usually from 46.2 µM), for inactives: at the highest dose activity change, negative = growth inhibition, most hits filed as inhibitors. DT40 Tdp1-/- hTDP1 cells, no CPT, ATP luminescence, 48 h. AID 686978, 2013; also: potency is read from the fitted curve at half-maximal effect; % is scaled to controls: 0 for no effect and ±100 for the full control effect; nearly all actives have a fitted effect of over 55% in size
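Luminescent ATP content (CellTiter-Glo) served as the growth readout. Knockout chicken DT40 cells expressing human TDP1 were exposed to compounds without camptothecin for a minimum 48 hr at 37 °C.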
ClpP mod = qHTS Assay for Activators of ClpP. AID 651965, 2013. ATP-dependent Clp protease proteolytic subunit (Bacillus subtilis (strain 168)), P80244. Potency, µM (doses to about 57.5 µM), inactives show at the highest dose activity change, negative = active. actives 1.9% (n = 340,000). purified B. subtilis ClpP, FRET peptide cleavage, 20 min; active = well fitted falling curve with a large enough effect; inconclusive = small, poorly fitted or top-dose-only effect; inactive = no such curve, though single readings can be large or run the other way; also: potency is read from the fitted curve at half-maximal effect; the source files actives as falling curves though it sought activators and does not explain the sign; nearly all actives have a fitted effect of over 65% in size
Target sequence (P80244 whole entry, looked up): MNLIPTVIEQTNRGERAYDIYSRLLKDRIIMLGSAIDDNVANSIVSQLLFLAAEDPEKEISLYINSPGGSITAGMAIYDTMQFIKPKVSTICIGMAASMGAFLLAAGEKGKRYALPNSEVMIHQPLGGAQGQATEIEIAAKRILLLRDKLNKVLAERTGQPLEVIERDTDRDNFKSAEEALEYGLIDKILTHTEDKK
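FRET quenching reversal measured ClpP activation: 10 microg/mL B. subtilis ClpP at pH 8 with the FRET-FV decapeptide, read at 430 nm after 320 nm excitation. The 20-min minus 0-min signal was scaled between DMSO/no-enzyme wells and ADEP (5.8 microM final).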
Active calls of the source: *; i = inactive; u = inconclusive; x = no result given; [ ] = another dose, or the depositor's remark. Unless noted, calls follow the shape of the dose curve; as a rule, active = well fitted inhibition curve with a large enough effect; inconclusive = small, poorly fitted or top-dose-only effect; inactive = flat fitted curve, though single readings scatter.

SMILES | D3 antag | TDP1 cell CPT | IL-1B inflam inh | DRD3 agonist | DT40 TDP1 no CPT | ClpP mod
CCn1c2ccccc2c2cc(NC(=O)COc3ccccc3OC)ccc21 | -8 | 5.2µM* | 27 | -1 | 3.7µM* | -21%
NC(N)=N/N=C/c1cccc(Cl)c1Cl | -2 | u | -101* | -16 | u | x
CCN(CC)C(=O)Cn1c(=O)n(Cc2ccc(C(=O)NCCCOC)cc2)c(=O)c2ccccc21 | x | -1% | x | 1 | -4% | u
COc1ccc(-n2nc3ccc(NC(=O)c4cccc(OCCC(C)C)c4)cc3n2)cc1 | x | 18µM* | x | -17 | 7.3µM* | 4%
CN(CCO)C(=O)c1cn(C2CCN(Cc3c(F)cccc3Cl)CC2)nn1 | x | -16%[9.04 µM] | x | x | -9% | x
CC(=O)N1N=C(c2ccccc2)OC12CCCC2 | 9 | -3% | 0 | -23 | -10% | 4%
CCN(CC)c1ccc(-c2nc(-c3ccccc3C)no2)cc1[N+](=O)[O-] | x | u | x | -2 | u | 0%
O=[N+]([O-])c1ccc(NC(=S)NCCc2ccc(Cl)cc2)cc1 | 13 | 2.3µM* | -55* | 1 | 5.2µM* | -2%
Cc1n[nH]c(C)c1CCc1nc2c3ccccc3nc(SCC(=O)Nc3ccc(F)cc3)n2n1 | x | 18µM* | x | -5 | 29µM* | -1%
COc1ccc(-c2cc3nc(NCC4CCCCC4)n(C)c(=O)c3s2)cc1OC | 98 | u | 13 | 37* | u | u
CC(OC(=O)c1cnccn1)C(=O)c1ccccc1 (configuration not stated) | 12 | 10% | -2 | -3 | -1% | -1%
CC1=C(C(=O)OC2CCCCC2)C(c2cccnc2)n2nnnc2N1 (configuration not stated) | 2 | 8.2µM* | -10 | 12 | 12µM* | -2%
Cn1cc([N+](=O)[O-])c(C(=O)Nc2ccc(Br)cn2)n1 | -19 | -19% | -87* | 1 | -6% | -1%
CN=C1S/C(=C\c2cccc(Cl)c2Cl)C(=O)N1C | -5 | -17% | -29 | 0 | -22% | 1%
C/C(=N\NC(=O)C12CCC(C)(C(=O)O1)C2(C)C)c1ccccc1O (configuration not stated) | -28 | 16µM* | 223 | 30 | 13µM* | -1%
CCCCN(CCCC)Cc1cc(=O)oc2ccc3ccccc3c12 | 11 | u | 15 | 5 | 16µM* | u
Nc1nc(N)c(N=Nc2ccccc2)c(=O)[nH]1 | -5 | 21µM* | u | -12 | 5.8µM* | x
CCOC(=O)C1(CC2CCCCO2)CCN(Cc2ccc(OC)cc2F)CC1 (configuration not stated) | -67* | u | 23 | -12 | 21µM* | x
Cc1c(Cl)cccc1NC(=O)c1ccc2c(c1)CCN2S(=O)(=O)c1ccccc1 | x | u | x | 3 | u | 1%
O=C(CSc1nc(-c2ccccc2)nc2c1CCCC2)c1ccc(Cl)cc1 | x | 13% | x | 7 | 0% | 1%
CCCCN1CNC(=S)N(CCc2ccc(OCC)c(OCC)c2)C1 | -3 | u | 27 | -14 | u | x
Cc1cccc(NC(=O)C[n+]2cccc(C)c2)c1 | 9 | 5% | -2 | -4 | 0% | 1%
O=C(N/N=C/c1ccc(O)c([N+](=O)[O-])c1)c1ccncc1 | u | -13% | 7 | -10 | 0% | -2%
CCn1ccc(C(=O)N2CCN(c3ncccn3)CC2)n1 | -14 | -4% | -4 | 3 | 21% | -13%
O=[N+]([O-])c1cc(C(F)(F)F)ccc1NCCc1c[nH]c2ccccc12 | -19 | -26% | -96* | -6 | u | -2%
SMILES | D3 antag | TDP1 cell CPT | IL-1B inflam inh | DRD3 agonist | DT40 TDP1 no CPT | ClpP mod
CC(=O)Nc1cc(-c2ccc(C(=O)N3CCOCC3)cc2)cn2c(-c3ccccc3)cnc12 | 8 | u | -2 | 2 | u | 25µM*
COc1ccc(NC(=O)c2cc(C3CCCCN3C(=O)c3ccccc3)on2)c(C)c1 (configuration not stated) | 22 | 18µM* | 11 | 1 | 9.2µM* | -1%
CCOC(=O)C(Cc1ccc(NC(=O)/C(=C/c2ccc(OC(C)=O)cc2)NC(C)=O)cc1)N1C(=O)c2ccccc2C1=O (configuration not stated) | -1 | u | 0 | 17 | u | 0%
C=CCn1c(=O)/c(=C/c2ccc(Cl)cc2)s/c1=C(/C#N)c1nnc2n1CCCCC2 | -14 | u | -72* | -3 | u | 1%
CCn1cc2nc(SCC(=O)Nc3ccc(F)cc3F)n(Cc3ccccc3)c(=O)c2n1 | 2 | 23µM* | -9 | 2 | u | -3%
CCC(C)(C)C1CCC2(CC1)NC(=O)N(CC(=O)N(C)CC(=O)Nc1ccccc1C(F)(F)F)C2=O (configuration not stated) | -2 | 23µM* | i | -3 | u | 2%
CC(C)Cn1c(N)c(C(=O)COC(=O)C2Cc3ccccc3CN2S(C)(=O)=O)c(=O)n(C)c1=O (configuration not stated) | 16 | 6.5µM* | -9 | 7 | 5.2µM* | -5%
Cc1cnc(-c2nnc(N(C)C(=O)C3CCOC3)s2)cn1 (configuration not stated) | 7 | 0% | 3 | -1 | -2% | 28µM*
COc1ccc(NS(=O)(=O)c2cc(C(=O)N3CCCCCC3)ccc2C)cc1 | 5 | u | 24 | -20 | -2% | 0%
Cc1cccc(NC(=O)CSc2nnc(C)c(C)n2)c1 | 16 | 1% | 9 | 1 | 7% | x
CC1(C)Cc2c(sc3c2c(=N)n(Cc2ccco2)c(=O)n3CC(=O)Nc2ccc(Cl)cc2)CO1 | 35 | u | -80* | -6 | u | -4%
O=C(OCc1ccccc1)/C(=C/c1ccc(Cl)cc1)NC(=O)c1ccccc1Cl | -5 | -29% | 0 | -2 | u | -2%
Cc1ccc(OCc2cc(C(=O)NC3CCCCC3)no2)cn1 | 24 | 13µM* | 19 | 10 | 8.2µM* | -3%
Cc1cc(-c2nnc(SCC(=O)Nc3ccccc3Cl)n2C)no1 | -4 | 0% | x | 5 | -6% | x
O=C1CC2(CCN(C(=O)c3c(F)cccc3F)CC2)Oc2ccccc21 | -11 | -20% | -8 | -20 | -23% | u
Cc1ccc(C2CC(=O)C(C=NCCN3CCN(C(=S)Nc4ccc(F)cc4)CC3)=C(O)C2)cc1 (configuration not stated) | -11 | -3% | -4 | -5 | u | x
